# Measurements: PubChem BioAssay (NCI)
# This is part of a sample that, as a whole, favours compounds with a hit. Of some 79,000 tested, about 15% had one in any assay. Calls of active or inactive are those of the source. No stated cut-off is given here; in the data, active means growth inhibition above about 70%; inactive means the rest.
# Test: NCI Yeast Anticancer Drug Screen. Data for the bub3 strain (AID 167)
# Settings: S. cerevisiae bub3 mutant strain, at 5.0 µM (retest, dose inferred, filed as 0.5), stronger effect = higher value
# In short: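 Whole-cell yeast assay. The mutant strain was incubated with compounds, and growth inhibition was determined by comparison with vehicle-treated cells.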
row,SMILES,growth inhibition
1,O=Nc1c(O)ccc2ccccc12.[Fe].[Na+],13% (inactive)
2,CC(C)Cc1ncc(CC(C)C)n(O)c1=O,10% (inactive)
3,COc1ccc2c(c1)CCc1c-2ccc(C)c1CCC(=O)O,10% (inactive)
4,COc1ccc(/C=C(\C#N)c2ccccc2)cc1OC,5% (inactive)
5,CCC(=O)OCC(=O)c1ccc(-c2ccccc2)cc1,36% (inactive)
6,C=C1CC(c2ccc(OCCCN3C(=O)c4ccccc4C3=O)c(OC)c2)OC1=O (stereo not given),-16% (inactive)
7,N[C@H](C(=O)O)[C@@H]1CC(Cl)=NO1,68% (inactive)
8,Cc1ccc2c(c1)[n+]([O-])c(N)c(C#N)[n+]2[O-],-31% (inactive)
9,Cc1cc(O)c2c(c1)C(=O)c1c(c(O)cc(O)c1-c1c(O)cc(O)c3c1C(=O)c1cc(C)cc(O)c1C3=O)C2=O,17% (inactive)
10,CC(=O)c1csc2c1C(=O)c1scc(C(C)=O)c1C2=O,37% (inactive)
11,CCC(CCCN(CC)CCc1ccccc1)OC(=O)c1cc(OC)c(OC)c(OC)c1 (stereo not given),4% (inactive)
12,COC(CCC[N+](C)(C)C)CC[N+](C)(C)C (stereo not given),-9% (inactive)
13,CCC(=O)c1ccc2ccc3ccccc3c2c1,12% (inactive)
14,CN(C)c1nc(N(C)C)oc(=[N+](C)C)n1,3% (inactive)
15,COc1ccc(Cc2ccc(N)cc2)cc1,-66% (inactive)
16,CN(C)CC(CN(C)C)C(=O)c1ccc(Oc2ccccc2)cc1,69% (inactive)
17,C1C2OC2C2C1C1CC2C2OC12 (stereo not given),1% (inactive)
18,Nc1ccc2c(c1)[nH]c(=O)c1cccc(Cl)c12,-52% (inactive)
19,COc1cccc(C2c3cc4c(cc3OC(Nc3ccccc3)C2C)OCO4)c1O (stereo not given),-19% (inactive)
20,Cc1cc(SC#N)cc(C)c1O,-4% (inactive)

row,SMILES,growth inhibition
1,CCN(CC)CCCNc1ncc(C)c2c1c1ccc3c(O)cccc3c1n2C,19% (inactive)
2,O=C1c2ccccc2C(O)(C#Cc2ccccc2)c2cnccc21 (stereo not given),-11% (inactive)
3,CC(=O)Nc1nnc(C)s1,1% (inactive)
4,CC1CN(CC(O)c2ccc(Br)cc2)CC(C)O1 (stereo not given),12% (inactive)
5,O=C(C=P(c1ccccc1)(c1ccccc1)c1ccccc1)CC(=S)CC(=O)C=P(c1ccccc1)(c1ccccc1)c1ccccc1,9% (inactive)
6,CN(C)CCC(/C=C/c1ccccc1)=N\Nc1ccc(Cl)cc1Cl,80% (active)
7,Oc1c(Cl)cc(Br)cc1Cl,13% (inactive)
8,Cc1ccc2c(ccc(CC(=S)[S-])[n+]2C)c1,3% (inactive)
9,Cc1ccc2c(c1)C(=O)N(CC[P+](c1ccccc1)(c1ccccc1)c1ccccc1)C2=O,84% (active)
10,Nc1ncnc2c1c(-c1ccccc1)cn2-c1ccc(Cl)cc1,8% (inactive)
11,Nc1nnc(-c2cc([N+](=O)[O-])cc([N+](=O)[O-])c2)o1,3% (inactive)
12,COc1cc2c(cc1OC)C(Cl)C(c1ccc(F)cc1)=C2Cl (stereo not given),-2% (inactive)
13,COc1ccc(C2Oc3c(cccc3OC)C=C2[N+](=O)[O-])cc1 (stereo not given),45% (inactive)
14,O=C(O)c1cc2cc3ccccc3cc2cc1O,0% (inactive)
15,Oc1ccc2ccc3ccccc3c2c1,-3% (inactive)
16,COC(=O)c1ccc(OC)cc1,3% (inactive)
17,Clc1ccc2c(NCCCCCCNc3ccnc4cc(Cl)ccc34)ccnc2c1,-11% (inactive)
18,COc1ccc(C2C3=C(CCC(CN(C)C)C3=O)OC3=C2C(=O)C(CN(C)C)CC3)cc1 (stereo not given),-17% (inactive)
19,CC(C)CC(NC(=O)COc1c(Cl)cc(Cl)c(Cl)c1Cl)C(=O)O (stereo not given),5% (inactive)
20,Cc1nc2c(=O)[nH]c3ccc(Cl)cc3c2o1,6% (inactive)
